The text below walks through data of PubChem BioAssay (NCI).

This is part of a sample that, as a whole, favours compounds with a hit. Of some 83,000 tested, about 20% had one in any assay.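 Values shown are percent growth following 48 h exposure of cells in 96-well plates to a single concentration of compound; below 10 was considered active.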 A number with no mark means an inactive call. Activity calls are given as the source filed them.

This test concerns HL-60(TB) leukemia. As to the kind of experiment: NCI-60 one-dose screen, 48 h (100 = growth as untreated, 0 = no growth, -100 = all killed). Conditions: 10 µM unless noted.
Consider `CC(=O)c1c([Si](C)(C)C)c2cc(C#N)ccn2c1C(=O)c1ccc(Br)cc1`, for which the growth is 97.8%.

For `Nc1nc(N)c2c(n1)NC(c1ccc(Cl)cc1)CC(c1ccc(Nc3nc(NCCO)nc(Nc4ccc(Cl)cc4)n3)cc1)=N2` (stereo unspecified), the growth was 9.81% (active).

For the compound `CC1(C)C=Cc2cc(/C(N)=N/C(N)=N/c3nc4ccccc4s3)ccc2O1`, the growth is 72.9%.

In the case of `O=C(N/N=C/c1ccco1)c1[nH]c2ccc(Br)cc2c1-c1ccccc1`, the growth is -28.4% (active).

As to `CC1=C(C)C(=O)C(Nc2ccc3c(c2)OCCO3)=C(Br)C1=O`, the growth was -44.2% (active).

For the compound `COc1ccc2[nH]cc(-c3cc(N)n4nc(-c5c[nH]c6ccc(OC)cc56)cc4n3)c2c1`, the growth was -46.1% (active).
